# Screening data deposited in PubChem by National Center for Advancing Translational Sciences (NCATS).
# D1 ag: Allosteric Agonists of the Human D1 Dopamine Receptor: qHTS; D(1A) dopamine receptor (Homo sapiens), P21728; HEK293 T-REx D1 cells, calcium flux, agonist mode; activation, % at 2 µM; actives 1% (n = 360,000); AID 504660, 2011; in the data active = activation above about 30%; note: 0% is about no effect
# Target sequence (P21728 whole entry, looked up): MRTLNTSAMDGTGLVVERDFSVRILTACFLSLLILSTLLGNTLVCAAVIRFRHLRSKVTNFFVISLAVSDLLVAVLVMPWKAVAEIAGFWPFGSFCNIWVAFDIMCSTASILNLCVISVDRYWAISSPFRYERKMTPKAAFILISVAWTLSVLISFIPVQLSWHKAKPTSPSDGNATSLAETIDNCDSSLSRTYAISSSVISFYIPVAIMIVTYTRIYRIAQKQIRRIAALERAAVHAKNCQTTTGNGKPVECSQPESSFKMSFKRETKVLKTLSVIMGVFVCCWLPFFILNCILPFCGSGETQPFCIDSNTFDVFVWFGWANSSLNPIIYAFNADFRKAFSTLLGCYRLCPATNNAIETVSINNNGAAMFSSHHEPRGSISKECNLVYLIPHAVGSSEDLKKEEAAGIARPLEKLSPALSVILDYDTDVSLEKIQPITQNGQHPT
#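 Inducible HEK293 T-REx D1 cells, force-coupled to calcium signalling, were plated at 4000 cells/well with tetracycline and held overnight at 30 C. After no-wash calcium dye loading, compound-evoked calcium rise over 180 s flagged agonists.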
# D1 antag: Antagonist of Human D 1 Dopamine Receptor: qHTS; actives 3.2% (n = 360,000); HEK293 TREx D1 cells, calcium flux, dopamine EC80; active compounds read low; activity change, negative = inhibition, % at 10 µM; D(1A) dopamine receptor (Homo sapiens), P21728; in the data active = activity change below about -30%; note: % is set by controls: 0 for no effect and ±100 for the full control effect
#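 Kinetic fluorescence of a calcium dye serves as the read-out. D1-expressing Hek293 Trex cells, induced overnight at 30 C, are exposed to compound for 180 s before an EC80 dopamine addition, then read 180 s further.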
# D1 PAM: Potentiators of Human D1 Dopamine Receptor: qHTS; HEK293 TREx D1 cells, calcium flux, dopamine EC20 potentiation; potentiation, % at 10 µM; AID 504651, 2011; actives 0.036% (n = 360,000); in the data active = potentiation above about 30%; note: 0% is about no effect
# DRD3 agonist: qHTS of D3 Dopamine Receptor Agonist: qHTS; D(3) dopamine receptor (Homo sapiens), P35462; D3R DiscoveRx beta-arrestin cells, luminescence, 90 min; max activation, %; actives 0.58% (n = 410,000); AID 652048, 2013; in the data active = max activation above about 30%; note: 0% is about no effect
#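 Cells at 1500/well, incubated overnight, then treated with pinned compounds (dopamine as control) for 90 min at 37 degrees C. DiscoveRx reagent added for 30 - 60 minutes at room temperature; luminescence read.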
# DRD3 antagonist: qHTS of D3 Dopamine Receptor Antagonist: qHTS; max response, negative = inhibition, %; D3R cells, DiscoveRx beta-arrestin luminescence, antagonist mode; active compounds read low; actives 2.5% (n = 360,000); in the data active = max response below about -50%; note: % is set by controls: 0 for no effect and ±100 for the full control effect
#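 Cells expressing the human receptor were seeded at 1500 cells/well, incubated overnight at 37 degrees C in 5% CO2, then exposed to library compounds with dopamine controls for 90 minutes at 37 degrees C before luminescent detection.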
# An asterisk follows results filed as active; ? = inconclusive; · = no result shown. Compounds with a hit are over-represented: about 6% of the library has one in this group of screens.
SMILES,D1 ag,D1 antag,D1 PAM,DRD3 agonist,DRD3 antagonist
O=C(CCCC(=O)OCC(=O)c1cccs1)Nc1ccc(F)cc1,3.2,-2.4,2.0,-6.0,15.9
Cc1cc(OCCN2CCCC2)ccc1[N+](=O)[O-],5.6,-4.7,-2.5,-22.5,-63.0*
COc1ccc(C(C)=O)cc1CSc1nnnn1-c1ccc(O)cc1,2.6,-35.1*,-6.6,7.0,7.1
Cc1cc(NS(=O)(=O)c2ccc(N)cc2)nc(C)n1,·,·,·,4.6,·
COc1ccc(NC(=O)N2CCCC(c3nc(-c4ccc(OC)cc4)no3)C2)cc1 (configuration not stated),4.1,-13.8,-2.6,20.0,-4.8
Cc1ccc(NC(=O)C2CCCN(c3nnc(C)c4c(C)n(-c5ccccc5)nc34)C2)cc1Cl (configuration not stated),0.6,12.2,1.6,19.7,·
O=C(CN1CCC(n2nnc3cc(F)ccc32)CC1)NC1CCCCC1,0.7,1.9,-3.6,-3.7,-85.5*
COc1cc(NC(=O)N2CCN(c3cc(-c4noc(C)n4)ccc3C)CC2)cc(OC)c1OC,1.2,-10.2,-4.5,4.8,·
Cc1ccc(-n2c(Cl)c(Cl)nc(Cl)c2=O)cc1,1.9,-20.4,-8.6,-48.0,-106.2*
COc1ccc2sc(N(CCN(C)C)C(=O)/C=C/c3cccs3)nc2c1,3.2,-16.4,-3.7,-17.0,-86.0*
CCCCNC(=O)C1CCCN(Cc2nc(-c3ccc(Cl)cc3)oc2C)C1 (configuration not stated),7.3,-30.4*,-4.1,-25.6,·
CC(=O)c1coc2ccc(OCCN3CCCCC3)cc12,1.5,7.2,-3.1,-36.3,-83.5*
CCN(CC)c1ccc(/C=C(\C#N)c2nc(-c3cccs3)c(NC(C)=O)s2)cc1,213.5*,-14.6,15.7,·,·
COC(=O)CSc1nc2ccccc2o1,1.0,-36.9*,-5.8,-3.1,6.4
N#Cc1ccccc1OCc1cn(CC(=O)c2ccc(O)cc2)nn1,·,·,·,-12.2,-73.4*
CN(C(=O)CSc1nnc(-c2ccco2)n1Cc1ccccc1)C1CCS(=O)(=O)C1 (configuration not stated),0.8,-37.0*,11.0,-2.5,13.1
CCc1cc(=O)oc2cc(C)cc(OCC(=O)N3CCC(C(=O)NC(C)C)(c4ccccc4)CC3)c12,1.1,-37.5*,-8.0,17.6,60.3
Cc1cc(C)c2cc(C#N)c(N3CCCC3)nc2c1,3.1,1.0,-3.2,-7.1,1.4
O=C(Nc1ccc(F)cc1)c1ccc(Cn2nc(N3CCN(c4ccccc4)CC3)ccc2=O)o1,1.4,-32.3*,-5.2,-1.7,·
Cc1cc(C)cc(NC(=O)Cn2c(C)cc(C)c(C#N)c2=O)c1,7.3,2.9,0.5,5.7,·
O=C(NC1CCCc2c1cnn2-c1ccc(F)cc1F)c1csnn1 (configuration not stated),1.8,-31.4*,-2.1,-5.8,-1.7
CCOc1ccc(Cn2c(CNS(=O)(=O)c3ccc(Cl)s3)nc3cccnc32)cc1,0.8,21.7,0.5,14.7,·
O=C(NCCN1CCc2ccccc2C1)C1CCN(S(=O)(=O)N2CCC3(CC2)OCCO3)CC1,2.3,-2.9,-8.1,-31.1,-59.7*
COc1ccc(-n2c(SCC(=O)NC3CCCCC3)nc3c([nH]c4ccccc43)c2=O)cc1,1.2,6.6,-1.9,3.2,·
Cc1ccc(NC(=O)c2cc3nc(-c4ccc5c(c4)OCO5)cc(C(F)(F)F)n3n2)cc1Cl,0.7,0.5,-3.0,0.6,·
COc1ccc([N+](=O)[O-])c(S(=O)(=O)c2ccccc2)n1,2.4,7.7,-3.2,-44.8,-75.6*
CCn1cc(CN2CCC(C(=O)Nc3cccc(-c4cccc(OC)c4)c3)CC2)c(C)n1,3.5,13.2,-5.2,-32.4,?
COc1ccccc1S(=O)(=O)c1ccccc1[N+](=O)[O-],3.6,-2.8,0.4,-10.8,-11.6
